# From PubChem
# A selection: hits, their analogues and other compounds. The true share with any hit is near 3.4%.
# KLK7 zymogen act – activates the human kallikrein-7 zymogen. P49862. 370,000 tested, 0.9% active. AID 652039. activation, % at 7 µM. purified proKLK7, EDANS-DABCYL substrate fluorescence; 100% is mature enzyme control, 0% vehicle;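 active = activation above the mean of all tested compounds plus 3 SD, computed per campaign excluding outliers beyond control limits, cut at about 13% in these data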
# sPLA2-III inh – Blocks human group III sPLA2 activity | Q9NZ20 | QFRET BODIPY PC-A2 liposome hydrolysis, fluorescence | inhibition, % at 12.2 µM | 370,000 tested, 0.56% active | AID 743126;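 active = inhibition above mean plus 3 SD of compounds lying within the high and low control bounds, cut at about 19% in these data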;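 also: 0% = median of test compound wells and 100% = no enzyme DMSO wells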
# CendR NRP1 mod – modulators of CendR peptide binding to human neuropilin-1. FAM-RPARPAR peptide binding to NRP-1, fluorescence polarization. inhibition, % at 25 µM. 360,000 tested, 0.85% active. AID 602438;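 active = inhibition or corrected inhibition above about 18%, plus a signal ratio from 0.5 to 1.5, limit read from the data, passing the limit was not always enough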
# ADAM10 inh – inhibitors of human ADAM10; recombinant ADAM10, EDANS/DABCYL FRET peptide cleavage, 3 h; O14672; inhibition, % at 7 µM; 370,000 tested, 0.62% active;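 active = inhibition above a per-campaign cutoff equal to the mean of compounds falling between control-based bounds plus 3 SD, cut at about 20% in these data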;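 also: 0% = DMSO wells while the 100% control is not disclosed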
# ADAM17 inh – inhibitors of human ADAM17 | P78536 | recombinant ADAM17, EDANS/DABCYL FRET peptide cleavage | inhibition, % at 6.95 µM | 370,000 tested, 0.83% active | AID 720648;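 active = inhibition above the mean of compounds lying between control limits plus 3 SD, set per campaign, cut at about 8.5% in these data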;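 also: 0% = DMSO-only wells as the low control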
# Target sequence (P78536 215-824 limits assumed): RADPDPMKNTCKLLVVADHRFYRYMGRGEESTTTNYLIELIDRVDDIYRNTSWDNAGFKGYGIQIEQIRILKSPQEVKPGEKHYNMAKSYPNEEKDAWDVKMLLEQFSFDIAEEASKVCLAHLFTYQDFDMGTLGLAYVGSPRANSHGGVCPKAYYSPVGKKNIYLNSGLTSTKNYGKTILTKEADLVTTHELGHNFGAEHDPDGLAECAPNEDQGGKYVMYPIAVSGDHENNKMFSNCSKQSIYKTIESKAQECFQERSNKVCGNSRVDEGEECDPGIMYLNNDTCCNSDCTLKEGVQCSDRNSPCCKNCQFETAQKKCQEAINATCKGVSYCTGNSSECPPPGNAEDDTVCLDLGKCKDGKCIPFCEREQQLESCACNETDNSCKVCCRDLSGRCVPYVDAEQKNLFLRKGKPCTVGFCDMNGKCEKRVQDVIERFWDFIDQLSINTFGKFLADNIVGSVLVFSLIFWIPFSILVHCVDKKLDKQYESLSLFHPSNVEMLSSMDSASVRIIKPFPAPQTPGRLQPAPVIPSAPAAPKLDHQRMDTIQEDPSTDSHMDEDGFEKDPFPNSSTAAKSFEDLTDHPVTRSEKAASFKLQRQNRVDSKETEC
# proKLK7 act conf – confirmation of human kallikrein-7 zymogen activators | 3,200 tested, 68% active | activation, % at 7 µM | purified proKLK7, EDANS-DABCYL substrate fluorescence; scaled: vehicle 0, mature enzyme 100 | shares compounds with KLK7 zymogen act;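 active = activation, as change over the incubation, above the mean of all tested compounds plus 3 SD, cut at about 13% in these data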
# EDANS-DABCYL int – fluorescence interference counter-screen for KLK7 activators | shares compounds with KLK7 zymogen act | EDANS-DABCYL substrate fluorescence interference, no enzyme, 4 h; solvent 0%, active enzyme control 100% | activation, % at 7 µM | 3,200 tested, 80% active | AID 686952;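 active = activation above the all-compound mean plus 3 SD, ignoring values outside control-based bounds, cut at about 4.8% in these data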;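 also: value is the 4 h activation minus the activation read at time zero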
# EDANS interf – optically interferes with EDANS-DABCYL fluorescence, kallikrein-7 activator counter-screen; EC50, µM; AID 720493; 250 tested, 20% active; EDANS-DABCYL peptide fluorescence interference, no enzyme; shares compounds with KLK7 zymogen act;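 active = compounds that raise the fluorescence signal in this interference counterscreen, with EC50 at or below 10 µM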;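 also: intact quenched peptide substrate alone read at 355 nm excitation and 520 nm emission; signal is fluorescence gain from T0 to T4 after four hours at room temperature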
# An asterisk follows results filed as active; i = inactive; / = no result given.
SMILES,KLK7 zymogen act,sPLA2-III inh,CendR NRP1 mod,ADAM10 inh,ADAM17 inh,proKLK7 act conf,EDANS-DABCYL int,others
COc1ccccc1-c1c(C)oc2c(CN3CCOCC3)c(O)ccc2c1=O,66*,3,-6,i,-480,69*,79*,
N=c1c2c(ccn1CCCc1ccccc1)Oc1ccc3ccccc3c1C2c1ccccc1 (stereo not given),/,-4,/,15,6,/,/,
CNc1cnc(-c2ccsc2)cn1,15*,-6,-2,i,-352,12,12*,
C[C@@H]1CN([C@H](C)CO)C(=O)c2cc(Br)cnc2O[C@H]1CN(C)C(=O)c1ccc(F)cc1,-1,1,/,5,2,/,/,
CCOC(=O)c1[nH]c2cc(OC)c(OC)cc2c1N,13*,5,-14,-73,-16,30*,31*,
O=c1oc2c(CN3CCCCC3)c(O)ccc2c2c1CCCC2,62*,2,-16,i,i,66*,70*,
COc1ccc(OC)c(/C=N/NC(=O)c2cc[n+](Cc3ccccc3)cc2)c1,45*,-2,10,-29,-9,79*,81*,
CCCC(=O)Nc1c(-c2ccc(OC)cc2)c(=O)c2ccccc2n1C,17*,4,-3,-332,-107,20*,17*,EDANS interf=i
O=C(NCc1ccccc1)N1CCCC1,1,-5,1,-4,-5,/,/,
COc1ccc(C2C3=C(CC(C)(C)CC3=O)N(CCN3CCOCC3)C3=C2C(=O)CC(C)(C)C3)cc1,13*,9,-7,-414,-135,5,15*,
Nc1ccc2nn(-c3ccccc3)nc2c1,30*,-1,-9,-318,-96,66*,68*,
COC(=O)c1cc(=O)c2c(ccc3oc(=O)ccc32)[nH]1,172*,-6,-8,i,-129,220*,220*,
Cn1c(=O)c(C(=O)NNC(=O)c2ccccc2Cl)c(O)c2ccccc21,0,17,0,-7,-10,/,/,
O=C(OC12CCCN(C1)/C(=C/c1ccc(Cl)cc1)C2)C1CCCCC1 (stereo not given),0,9,/,-14,-3,/,/,
CCNC(=S)N1CCc2cc(OC)c(OC)cc2C1COc1ccccc1OC (stereo not given),58*,2,13,-387,-129,30*,36*,
Cc1ccc(CSc2nnc(-c3cccs3)o2)cc1C,0,0,/,3,3,/,/,
O=C(c1cc(-c2cccs2)nc2ccccc12)N1CCN(CCO)CC1,14*,13,4,i,-348,22*,14*,EDANS interf=>69
CCc1c(Cc2cccc(F)c2)ncn1CCc1ccccc1OC,0,-5,/,-2,-2,/,/,
OC(COc1cccc2ccccc12)CN1CCN(c2ccccc2Cl)CC1 (stereo not given),0,-13,-7,17,8,/,/,
CC(=O)CC[C@H]1CC[C@]2(CCCN(S(C)(=O)=O)C2)O1,0,18,/,-21,-5,/,/,
O=C(NCc1ccccc1)[C@@H]1CCCN1C(=O)[C@H]1CCCN1C(=O)c1cccc(F)c1,0,12,/,-2,-2,/,/,
CC(COc1cc(F)cc(C#N)c1)CN1CCC(C(O)(c2ccccc2)c2ccccc2)CC1 (stereo not given),0,-20,/,6,3,/,/,
FC(F)Sc1ccc(NC(=S)NC2CCCC2)cc1,0,4,-1,-1,-6,/,/,
O=C1O[C@@H](c2ccc(O)cc2)Cc2cccc(O)c21,49*,-16,30*,-135,-30,44*,52*,
O=C1OCCN1C(=O)[C@H]1[C@H](c2ccccc2)C(c2cccc(Cl)c2)=NN1c1ccccc1,/,/,7,/,/,/,/,
SMILES,KLK7 zymogen act,sPLA2-III inh,CendR NRP1 mod,ADAM10 inh,ADAM17 inh,proKLK7 act conf,EDANS-DABCYL int,others
CC(=O)c1ccc(Sc2ccccc2N)c([N+](=O)[O-])c1,15*,1,10,-99,-71,7,3,
Cc1ccc2nc(N(CCN(C)C)C(=O)c3ccc4c(c3)OCCO4)sc2c1,0,3,-18,-2,-1,/,/,
COc1ccc(C2=Cc3ccc(OC(C)=O)cc3OC2)cc1,24*,-5,3,-77,-24,14*,11*,
CC1(C)CC(=O)C(C=Nc2cccnc2/N=C/C2=C(O)CC(C)(C)CC2=O)=C(O)C1,25*,-31,1,-52,-18,-7,-4,
C=CCC[C@H](Cc1ccc(F)cc1)C(=O)OC[C@H](Cc1c[nH]c2ccccc12)NC(=O)[C@@H](CC=C)CC(=O)N[C@@H](CO)Cc1ccccc1,0,-9,-16,-2,-4,/,/,
CCc1ccc(-c2cc(C(=O)NN3CCOCC3)c3ccccc3n2)s1,49*,-4,-22,i,i,79*,68*,
CCCNC(=O)OC1CC2CC1[C@H]1CCCCN1C2=O (stereo not given in full),45*,17,0,-5,-4,1,0,
CCOC(=O)c1cc2ccc3ccccc3c2oc1=O,53*,3,8,i,i,74*,76*,
O=C(Cc1ccccc1)Nc1ccccc1N1CCOCC1,0,3,-2,-6,-3,/,/,
Cc1cccc(-n2c(C)n[nH]c2=S)c1,0,12,6,-3,-5,/,/,
Cc1[nH]n(-c2ccccc2)c(=O)c1C=Nc1cnc2ccccc2c1,46*,-4,6,i,-214,21*,22*,
COc1ccc(C2=NN(c3ccc(C(=O)O)cc3)C(c3ccc(OC)c(OC)c3)C2)cc1 (stereo not given),67*,-37,11,i,i,65*,63*,
Cc1cc(N2CCCC2)nc2ccc(NC(=S)NCCCN3CCC(C)CC3)cc12,15*,8,-10,-234,-55,34*,45*,
O=C(CN1CCC(NC(=O)Nc2ccc(Cl)cc2)CC1)Nc1ccc2c(c1)OCCO2,0,-3,/,-1,0,/,/,
CC(C)N1CCCCC(NC(=O)c2cccc(C(F)(F)F)c2)C1=O (stereo not given),-1,6,/,7,1,/,/,
